Measured values published in PubChem BioAssay (NCATS).
Records with an inconclusive call do not appear. The source made the active and inactive calls. Calls follow the shape of the dose curve; as a rule, active = well fitted cell-killing curve with a large enough effect; inconclusive = small, poorly fitted or top-dose-only effect; inactive = flat fitted curve, though single readings scatter.

Assay: qHTS of pediatric cancer cell lines to identify multiple opportunities for drug repurposing: Primary screen for Rh18 cells (AID 1347102); also: nearly all actives have a fitted effect of over 65% in size
Conditions: Rh18 rhabdomyosarcoma viability, CellTiter-Glo luminescence, 48 h; series mostly up to 46 µM; activity change, negative = cytotoxic: at the top concentration
Text: Drug repurposing or repositioning has been offered as a strategy for drug development in oncology programs. This approach has special potential for childhood cancers and other rare or orphan diseases, where the expected return on new drug development has been a disincentive to pharmaceuticals.
In this project we exploit the poly-pharmacology of drugs to discover new indications via phenotypic screening of a panel of 19 well-characterized cell lines derived from solid tumors seen in children and adolescents. The goal is to identify approved drugs with previously unrecognized anticancer properties that has the potential to reveal new mechanisms and biological processes involved in carcinogenesis or drug resistance. We employed a titration-based paradigm (quantitative high-throughput screening or qHTS), where all compounds were tested at multiple concentrations for their effect on cell viability. Concentration-response curves (CRCs) were derived directly from the primary screen, and both potency and efficacy values were used to identify compounds with robust bioactivity profiles. We screened the NIH Chemical Genomics Center (NCGC) Pharmaceutical Collection (NPC) and Mechanism Interrogation Plate (MIPE) small molecule collections of approved and investigational compounds against these cell lines; and measured metabolically active cells after 48 hours of compound treatment as a proxy for cell viability.
Assay Submitter: Nathalia J. Martinez, National Center for Advancing Translational Sciences, National Institutes of Health, Rockville, MD, USA; email: natalia.martinez@nih.gov
[1] Shen, M et al. Quantitative high-throughput phenotypic screening of pediatric cancer cell lines identifies multiple opportunities for drug repurposing. Oncotarget 2017 Dec 19;9(4):4758-4772. PMID 29435139.
The cells were obtained from University of North Carolina (UNC), Pediatric Preclinical Testing Program (PPT), and Coriell Institute (CI).
qHTS cell viability assay:
Cells were assayed in growth media at a density of 500-1,000 cells/well. Five microliters of cells were dispensed into 1,536-well, white, solid-bottom, TC-treated plates (Greiner Bio One) using a multidrop dispenser and incubated at 37 degrees C, 5% CO2, under a humidified atmosphere for 5 hours. Twenty-three nanoliters of compounds and controls (neutral control DMSO or positive control bortezomib at final concentration of 2.3 µM) were subsequently transferred by Kalypsys pintool. For primary screens, the MIPE collection was tested at 11-point dilutions (final concentrations range from 0.78 nM to 46 µM) and the NPC collection at 8-point dilutions (final concentrations range from 0.59 nM to 46 µM). Compounds tested in follow-up screens were assayed at 11-point dilutions. Cells were incubated for 48 hours, followed by addition of 3 µL of CellTiter-Glo (Promega). After a 15 min incubation at room temperature, samples were analyzed for luminescence intensity using a ViewLux High-throughput CCD imager equipped with clear filters.
% is scaled to controls: 0 for no effect and ±100 for the full control effect; potency is read from the fitted curve at half-maximal effect.

Row | Compound | Potency | activity change, negative = cytotoxic
1 | CSc1ccc2c(c1)N(CCC1CCCCN1C)c1ccccc1S2 (stereo not given) | 16.8 µM (active) | –
2 | NC(=O)NC(=O)Cc1ccccc1 | – | 5.68% (inactive)
3 | CN1[C@@H]2CC[C@H]1CC(OC(=O)C(O)c1ccccc1)C2 (stereo not given in full) | – | 10.8% (inactive)
4 | CO/N=C(\C(=O)N[C@@H]1C(=O)N2C(C(=O)O)=C(CSc3nc(=O)c(O)nn3C)CS[C@H]12)c1csc(N)n1 | – | 15.3% (inactive)
5 | CS(=O)(=O)c1ccc([C@@H](O)[C@@H](CF)NC(=O)C(Cl)Cl)cc1 | – | 7.05% (inactive)
6 | O=C1O[C@H](CO)[C@@H](O)[C@H](O)[C@H]1O | – | 11.4% (inactive)
7 | CC(O)CN(CCN(CC(C)O)CC(C)O)CC(C)O (stereo not given) | – | 14.2% (inactive)
8 | C[C@H](N)[C@H](O)c1cccc(O)c1 | – | 6.84% (inactive)
9 | CN1[C@@H]2CC(OC(=O)[C@H](CO)c3ccccc3)C[C@H]1[C@@H]1O[C@@H]12 (stereo not given in full) | – | 1.52% (inactive)
10 | CC(C)(O)c1ccccc1CC[C@@H](SCC1(CC(=O)O)CC1)c1cccc(/C=C/c2ccc3ccc(Cl)cc3n2)c1 | – | 0.335% (inactive)
11 | O=C(O)c1ccccn1 | – | 5.04% (inactive)
12 | Oc1cn2c(n1)Nc1ccc(Cl)c(Cl)c1C2 | – | 3.16% [at 16.1 µM] (inactive)
13 | O=C(O)c1ccccc1-c1ccc(C(F)(F)F)cc1 | – | 6.61% (inactive)
14 | CC[C@@]1(c2ccccc2)NC(=O)N(C)C1=O | – | 7.5% (inactive)
15 | CCCn1cnc2c1c(=O)n(CCCCC(C)=O)c(=O)n2C | – | 8.77% (inactive)
16 | NC(CSCC(=O)O)C(=O)O (stereo not given) | – | 14.9% (inactive)
17 | O=C1O[C@H]([C@@H](O)CO)C(O)=C1O | – | 16.7% (inactive)
18 | C=Cc1c(C)c2cc3[nH]c(cc4nc(cc5nc(cc1[nH]2)C(C)=C5CCC(=O)O)C(CCC(=O)O)=C4C)c(C)c3C=C | – | -2.38% (inactive)
19 | COC(=O)C1=C(C)NC(C)=C(C(=O)OC)C1c1ccccc1[N+](=O)[O-] | – | -6.42% (inactive)
20 | OC[C@H]1O[C@@H](O[C@@H]2[C@@H](CO)O[C@](O)(CO)[C@H]2O)[C@H](O)[C@@H](O)[C@H]1O | – | 8.48% (inactive)

Row | Compound | Potency | activity change, negative = cytotoxic
21 | CN(C)CCOC(C)(c1ccccc1)c1ccccn1 (stereo not given) | – | 0.629% (inactive)
22 | O=Cc1ccccc1C=O | – | -1.68% (inactive)
23 | O=c1[nH]cnc2c1ncn2[C@@H]1O[C@H](CO)[C@@H](O)[C@H]1O | – | 14.9% (inactive)
24 | CNC(=O)Oc1ccc2c(c1)[C@]1(C)CCN(C)[C@@H]1N2C | – | 29% (inactive)
25 | NCCNCCNCCN | – | 30% (inactive)
26 | C=CCn1c(=O)n([C@@H]2O[C@H](CO)[C@@H](O)[C@H]2O)c2nc(N)[nH]c(=O)c21 | – | 13.7% (inactive)
27 | COc1cc(C(=O)N2CCOCC2)cc(OC)c1OC | – | 5.31% (inactive)
28 | COc1ccccc1O | – | 14.3% [at 92.7 µM] (inactive)
29 | O=C(O)CN1C(=O)c2cccc3cccc(c23)C1=O | – | 3.86% (inactive)
30 | c1ccc(CN(CC2=NCCN2)c2ccccc2)cc1 | – | 14.7% (inactive)
31 | N[C@H]1C(O)O[C@H](CO)[C@@H](O)[C@@H]1O (stereo not given in full) | – | 14.4% (inactive)
32 | C[C@H]1O[C@H](O[C@H]2[C@H](O)[C@@H](O)[C@@H](O[C@H]3[C@H](O)[C@@H](O)[C@H](O)O[C@@H]3CO)O[C@@H]2CO)[C@H](O)[C@@H](O)[C@@H]1N[C@H]1C=C(CO)[C@@H](O)[C@H](O)[C@H]1O | – | 1.44% (inactive)
33 | CC(C)C(=O)c1c(C(C)C)nn2ccccc12 | – | 17.5% (inactive)
34 | C[C@H]1O[C@@H](n2cc(F)c(=O)[nH]c2=O)[C@H](O)[C@@H]1O | – | 4.26% (inactive)
35 | CC/C=C(\C(=O)N[C@@H]1C(=O)N2C(C(=O)OCOC(=O)C(C)(C)C)=C(COC(N)=O)CS[C@H]12)c1csc(N)n1 | inactive | –
36 | CCC(=O)Nc1ccc(O)cc1 | – | 9.45% (inactive)
37 | C[C@@H]1CCN(C(=O)[C@H](CCCN=C(N)N)NS(=O)(=O)c2cccc3c2NC[C@H](C)C3)[C@@H](C(=O)O)C1 | – | 1.84% (inactive)
38 | CCN(CC)CCNC(C(=O)OCCC(C)C)c1ccccc1 (stereo not given) | – | -5.52% (inactive)
39 | O=C1c2c(O)cccc2Cc2cccc(O)c21 | – | 7.24% (inactive)
40 | [Cl][In]([Cl])[Cl] | – | 34% [at 92.7 µM] (inactive)
